This note sets out measurements from PubChem BioAssay AID1347426 (Functional Genomics Laboratory (NCATS/FGL), 2020).

In all, about 31,000 sequences went through this assay and about 1,400 (4.5%) were called active. Many of the other results were omitted from the sample, so actives are more common in it than they were. Values without a mark were called inactive.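 The calls were made as follows: active = median seed-adjusted z-score above 1 or below -1; inactive = the rest.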

The assay is described as follows: Novel Modifiers of Survival Motor Neuron (SMN) Protein: Gene Identification via Genome-wide siRNA Screen.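 Also: luminescence tracks full-length SMN protein made from the SMN2 reporter.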 As to conditions: HEK293T SMN2-luciferase reporter, siRNA knockdown, 72 h; actives lie on both sides. In a few lines: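 HEK293T cells stably expressing an SMN2 splicing/cDNA-luciferase reporter were reverse-transfected with a druggable-genome siRNA library and read by luminescence at 72 hours; hits defined by MAD score above 1.0 or below -1.0.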
On the technique in general: A reporter such as luciferase makes a cellular process visible.
CCAGACCACUUGCUAUGAATT against GATA6: the median seed-adjusted z-score is 0.546.
Regarding GGAAAACGGCAUUGCAGAATT against SLC23A2, the median seed-adjusted z-score was -0.0585.
Take GACUUGGAGUUUCAGGCAATT against XPC: the median seed-adjusted z-score is -0.564.
With GGGAGACGGUAGAAUCAGATT against ATP13A4 the figure was -1.09 (active).
With GAAGCAUGAUGGACAGGAUTT against ISOC1 the figure was 0.104; with GAGUUUUUCGAGCUCAUGATT against PGS1, 1.36 (active); with CUAAUAACAGGGUACAGUATT against ZNF238, -0.491.
For the sequence GAACUUAGACCAACUUUAATT against COX5A, the median seed-adjusted z-score is -0.348.
In the case of GACUGUUCGUUUCCCAGAUTT against CHRNA7 it was -0.485; in that of GGACGAUGUCUACAGCCUATT against SIN3B, 0.509; in that of GCAGUACACUACCAACAGATT against ALAS1, -1.15 (active).
With CCAACAUGCUAAUCACCUATT against MAP3K12 the figure was -0.6; with CAUCUUAAGUGUUUUACAUTT against LMO4, -0.067; with CUAUAAUUCCAGAGCAUAATT against KLF5, -0.338.
As for CAUGGGACCUGAUUCAAGATT against FCER2, the median seed-adjusted z-score is -1.75 (active).
With GCAGUGAUCAUAAUUCUCATT against SLC7A1 the figure was 0.445.
For the sequence CACGUGCAGAGUGUCGAUATT against EEF1D, the median seed-adjusted z-score is 0.421.
In the case of CGCUGUCUCGGGAGAGAAATT against SFRS3 it was 2.74 (active); in that of AGACACCCUUUGGACCACATT against ZFAND2A, 0.
GGUAUGGAUUUAACAGUCATT against DHODH: the median seed-adjusted z-score is -0.422.
With GCUUGUUCGGCUACACGAATT against CYP8B1 the figure was 0.
Consider CCAUCGGCAUCACCUUCUATT against SLC35C2, for which the median seed-adjusted z-score is -0.483.
As for GCACUGCGACUGUACUCUATT against LRRC3B, the median seed-adjusted z-score is 0.
With CGACACUGCCGAAUGGAAATT against SRCRB4D the figure was -0.0568.
With UCGUUUUUACAGAUGUUAATT against SAP18 the figure was 2.14 (active).
Turning to CAGGUAUAUCAAUUUUUCATT against PRICKLE3, the median seed-adjusted z-score was 0.0332.
With AAAUCGCGACGACUAAAUATT against CCBE1 the figure was 0.964; with CGGGAUUUAUAGGCAAUGATT against RNASEH1, -0.0205.
In the case of GGAGAGGGUUGACAAAGUATT against PCYT1A it was 0.0429; in that of CAUUAUCACUGGUGCACUUTT against CHN1, 2.1e-05.
With GGAGCAUAAAGUAGACCGATT against ABCA10 the figure was -0.104; with CCUACUAUCAAGAUUCAAATT against HERC3, -0.0884.
Take GCUCCGAAGUGUUUACAAUTT against DQX1: the median seed-adjusted z-score was -0.297.
With CCAGUCGCGUAAGACAACATT against PYDC1, the median seed-adjusted z-score is -1.44 (active).
As for CACCGGUGAGAUUCCCUAUTT against ZNF546, the median seed-adjusted z-score was 0.497.
GCAUGAAUGCAACCUGAUUTT against DDX55: the median seed-adjusted z-score was 0.507.
GAAAGACUCUUACCAUUUUTT against SSBP4: the median seed-adjusted z-score was 0.254.
In the case of GUAUAUCAGUUCCAGUUUATT against RANBP3 it was -0.211; in that of GGCUAUACAGGGUAGACAATT against PXDNL, -0.186; in that of CCGUUGUUGUAAGAAGAAATT against MICA, -0.0635.
In the case of CGAUGCUUGUCAGUCCCAATT against NOTCH4 it was -0.384.
On to CUUGGAUGAUGGCAAGACATT against TCEB2, for which the median seed-adjusted z-score is 1.28 (active).
With GGAACUAAACUUGAUCUUATT against RAC1 the figure was -0.0348; with GGCCUACAACGAAAGUGAATT against CAMKK1, 0.
In the case of CAUUGUGAGCUAUAACGAUTT against CDH10 it was 0.
With GAAUCUACCUUGCUGCUCATT against G6PC, the median seed-adjusted z-score is -0.628.
In the case of GGAGAACUACCAGAACCUUTT against ZNF74 it was 1.17 (active).
With AAUCAAAAGGGAGAACUCATT against HS3ST2 the figure was 0.133; with AGCUGGUUCACGACAUGAATT against TRIP6, 1.03 (active); with GCAAGGCUUUUGACGUAGATT against MAP3K6, 0.
With GCAUGAUCGGGAGGGUUUATT against PPID the figure was -0.206; with GUACUUCCAUAGACAGGAATT against CECR1, 0.00187; with GACUAGUACUUACGGCUUUTT against RBM15, -0.409.
For the sequence GCCUCUCACAUCUAUGGUATT against ITIH4, the median seed-adjusted z-score was 0.64.
In the case of UACCAGAUCUCAAAAAGAATT against CCR5 it was -0.0281; in that of AGAUGUUCUGAGGCUGAUATT against OASL, 1.02 (active).
Consider GGAGACAAGCACAAGCUGATT against S100B, for which the median seed-adjusted z-score was 0.862.
In the case of CUUGCACUCCUGUCCAUAATT against AP3B1 it was 0.31; in that of CAAGUAUGAUCAGCAAUGATT against ENG, -0.254; in that of GGCUGAUUACGUUCGGGAATT against MYL2, -0.0369.
In the case of UCUUCACCGUGUGCCUAGATT against CRAT it was -1.42 (active); in that of CGAUGUCAGUUUCUAGUAATT against USP42, -0.0125; in that of UCAUGUGCCUGGAAAUUAATT against AIRE, 0.308.
In the case of AGCCUGAAAGUAUCCGUAATT against CLTA, the median seed-adjusted z-score is 0.243.
With GGCAAAUGGUUGAGACUGATT against YWHAE, the median seed-adjusted z-score is 1.38 (active).
On to GGCCUUCGUGUACAUCAAUTT against SUV39H1, for which the median seed-adjusted z-score was -0.0775.
With GGCUACAACGUGACCAAGATT against FZD4 the figure was 0.0695; with CCUCACACUUGAUUCAGUUTT against RPP38, 0.07.
For the sequence CUAACGAAGAUUCACCCAATT against ASPN, the median seed-adjusted z-score is -0.0432.
In the case of GAAUUUUGAUGGACAAGUUTT against RAG2 it was 0.138; in that of CAUUUUAGAUGGGCACAAUTT against GOSR2, -1.25 (active); in that of GUCAGAUACAUGAACCAGATT against JMJD1A, 0.466.
Consider GGUAAUAAAUGGGUUGGAATT against PTGR2, for which the median seed-adjusted z-score was 0.14.
For the sequence CGGUAUUAUUGUCAUUGCATT against UBE2K, the median seed-adjusted z-score is 0.497.
With GCAAGAGAAUUAAACUGCATT against RAB8A the figure was -0.0436.
With GCUUAUAGCUGCUACAAUUTT against MTMR1 the figure was -0.0204; with CAUGGGCUCUAUUACGCUUTT against SPEN, -1.69 (active).
With AAGGGAAAGUGUACUGGUATT against MMP23B the figure was 0.288; with CAGCCUUAAUGGACACGAATT against MFGE8, 0.0367; with CGACAGAGGCAGACACAGATT against BATF, -0.0501.
Take AGUGAGAUUUGAAGAGAUUTT against ADC: the median seed-adjusted z-score was -0.157.
In the case of CCAAGAAGAUCAGCACCUUTT against GPR26 it was -1.33 (active).
In the case of GAGCAGUUCGAACACCUUATT against RBM4B it was -0.251; in that of GGAAAGGUCUAGAUCAGGATT against SEL1L2, -0.342; in that of CGAGUUUGCUUGGUCAGAATT against SF3B1, -3.65 (active).
In the case of CGAAAGGAGUCUUCACCAATT against PRDX6 it was -0.0302; in that of GCUUCGUGAGCUUUGAUAATT against BRUNOL5, 0.333.
Turning to CUGCUGUUGUUACUACCCATT against USF1, the median seed-adjusted z-score is 0.16.
With GCAAGGCAGCUGUUCUGAATT against PGLS the figure was 0.188; with GAACUGCUCAGGACUAUAATT against TBRG1, -1.47 (active).
In the case of CUCCACUGCUUUUCCAAGATT against DBX2, the median seed-adjusted z-score was 0.244.
In the case of CAUUAAAGGUUUACCCAAUTT against IDH1 it was 0.421.
With CUCAAUCCAUAGUAAGUAUTT against ZNF678 the figure was 0.172.
With GGAUGUAUGACAUCUGUAATT against STC1 the figure was -1.36 (active); with GGUACGAAUGAAUACCUUUTT against PTPN4, -0.447; with GCACAGGUCUAAUUCGUCUTT against GRIK1, -0.31.
GGCUUGAGAGCUUACAUCATT against PPP2R5C: the median seed-adjusted z-score is 1.14 (active).
As for CAGCUUUACGAGUAUGCAATT against HS6ST3, the median seed-adjusted z-score was -0.405.
In the case of GCUCUGUGCUCUCUAGUGATT against LEFTY1 it was 0.383.
In the case of GCCUAUAACAUGCAAACUUTT against HOXC5 it was 0.507; in that of ACCACCAAAUGAAGAAUAATT against AKR7A3, 0.455; in that of GAGCCGUACUAUGACCUGATT against SSTR2, -0.162.
With CAACCAAAGUCGAAUAUGATT against PLK1 the figure was -2.57 (active); with GGCUGGUACCUGGAUGAGATT against FTCD, -0.27; with ACAUUGUGGUAGCCUUGUATT against LYN, -0.178.
Regarding GGAUGGCAGGGAUUCCGAATT against ZNF213, the median seed-adjusted z-score is 1.37 (active).
For GGCUUUGCUUAAGUUCAAATT against LPCAT4, the median seed-adjusted z-score was 0.338.
On to GGAAGGUUGCUAUAGUGGATT against SSX2IP, for which the median seed-adjusted z-score is -0.0799.
Take CAACUAAUUUCUAAUCGUUTT against ADAD1: the median seed-adjusted z-score was -0.0795.
